Bioassay records: PubChem BioAssay, several laboratories
tim23-1 inh: growth inhibitors of tim23-1 mutant yeast, primary screen, luminescence, uHTS; S. cerevisiae tim23-1 growth, BacTiter-Glo luminescence, 24 h; inhibition, % at 20 µM; actives 1.3% (n = 330,000); AID 463212, 2010;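 active = growth inhibition of the mutant yeast at or above 50%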;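 note: temperature-sensitive mutant grown at 25 °C; plate controls were DMSO-treated mutant yeast for no effect and medium wells lacking yeast for full effect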
tim10-1 inh: growth inhibitors of tim10-1 mutant yeast, primary screen, luminescence, uHTS; S. cerevisiae tim10-1 ts strain growth, BacTiter-Glo, 24 h; actives 2.2% (n = 330,000); inhibition, % at 20 µM;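 active = inhibition of at least 40%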;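 note: mutant grown at 25 °C; 0% = DMSO wells with yeast and 100% = wells holding no yeast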
NALP1 yeast inh: NALP1 inflammasome inhibitors in reconstituted yeast, colorimetric, S. cerevisiae, triplicate retest | S. cerevisiae NALP1/ASC/caspase-1 growth, X-gal OD620, 72 h | inhibition, % at 10 µM | actives 0.61% (n = 280,000); in the data active = inhibition mostly above about 24%, no sharp cut-off; inactive = mostly below about 32%
NLRP3 yeast inh: NALP3 inflammasome inhibitors in reconstituted yeast, primary screen, luminescence, uHTS | actives 0.39% (n = 330,000) | Yeast reconstituted NLRP3/ASC/caspase-1, beta-gal luminescence, 24 h | AID 2825, 2010 | inhibition, % at 10 µM;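 active = inhibition of 50% or more; inactive = inhibition below 50%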;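 note: plate controls were induced DMSO wells for no effect and uninduced yeast grown without galactose for full effect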
PfHsp90 yeast 2: growth inhibition of PfHsp90-expressing yeast, primary screen, antimalarial PfHsp90 inhibitor project, S. cerevisiae, BacTiter-Glo luminescence, single point, set 2 | BacTiter-Glo ATP, 48 h; yeast lacking PDR1 and PDR3 efflux regulators | inhibition, % at 9.4 µM | actives 0.32% (n = 310,000) | AID 504621, 2011;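 active = every replicate shows inhibition above about 80%, whatever the replicate mean, limit read from the data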;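 note: 0% = DMSO neutral controls and 100% = 20 µM radicicol positive controls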
TIM10 inh: growth inhibitors of isogenic TIM10 control yeast, primary screen, counter-screen for tim10-1 yeast inhibitor project, luminescence, uHTS; S. cerevisiae TIM10 strain growth, BacTiter-Glo luminescence, 24 h; inhibition, % at 10 µM; actives 1.4% (n = 330,000);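 active = inhibition of 40% or more at the single tested concentration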;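 note: wild-type TIM10 isogenic control strain grown at permissive 25 °C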
tim10 confirm: growth inhibitors of wild-type TIM10 yeast, confirmation, counter-screen for tim10-1 synthetic lethality project, single concentration, luminescence, S. cerevisiae. shares compounds with TIM10 inh. S. cerevisiae tim10 strain growth, BacTiter-Glo luminescence, 24 h. inhibition, % at 10 µM. actives 63% (n = 4,600);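 active = inhibition of yeast growth at or above a set limit in either of two replicates at 10 µM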;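 note: this counterscreen used the strain with wild-type TIM10; 0% = yeast with DMSO and 100% = medium wells lacking yeast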
* marks the source's active call; other numbers are inactive results; . = no result given. An excerpt weighted towards active compounds, which were near 4.2% of everything screened.

SMILES	tim23-1 inh	tim10-1 inh	NALP1 yeast inh	NLRP3 yeast inh	PfHsp90 yeast 2	TIM10 inh	tim10 confirm
O=C(C1Cc2ccccc2CN1S(=O)(=O)c1cccs1)N1CCCCCC1 (stereo not given)	31	33	10	-4	-5	44*	33*
Nc1c(C(=O)Nc2ccccc2F)sc2nc(-c3ccco3)ccc12	6	18	-6	9	-44	41*	19
CCc1ccccc1Oc1coc2cc(O)ccc2c1=O	41	26	12	13	2	25	.
CCN1C(=O)C(=Cc2cccc(OC)c2Oc2ccc([N+](=O)[O-])cc2[N+](=O)[O-])SC1=S	42	25	4	15	-16	44*	6
Cc1ccc(Oc2nc3c(c(=O)n(C)c(=O)n3C)n2C)cc1C	17	8	3	18	-20	-3	.
c1ccc(/N=C2\N=C(Nc3ccccn3)c3ccccc32)nc1	48	33	.	21	-2	46*	29
CS(=O)(=O)c1nc(-c2ccccc2)cc(C(F)(F)F)n1	-24	17	2	41	-5	45*	-30
O=C(O)c1ccccc1C(=O)NNc1ccc(Cl)cc1	8	26	19	2	-9	46*	30*
O=C(N/N=C\C=C\c1ccco1)c1cc(-c2ccc3ccccc3c2)n[nH]1	8	16	0	5	10	52*	40*
Cc1ccc(C(=O)Nc2ccc3c(c2)nc2n3CCSC2)cc1	42	26	18	19	0	63*	65*
O=C(/C(=N/N=C/c1ccc(O)c(O)c1O)c1ccccc1)c1ccccc1	45	13	14	1	-20	45*	-1
COc1ccc(-c2cccc(NC(=O)c3ccc4c(c3)OCO4)c2)nn1	14	13	.	4	-3	9	.
O=C(N/N=C/c1ccc2c(c1)OCO2)c1cccs1	50	28	47	21	-20	57*	48*
CC(=O)C1=C(C)Nc2ncnn2C1c1ccccc1F (stereo not given)	1	2	0	-1	-3	97*	8
CCOc1ccc(S(=O)(=O)n2c([N+](=O)[O-])cnc2C)c(C)c1C	12	-2	-1	15	2	97*	11
Cc1ccc2nc(-c3ccncc3)c(NC3CCCCC3)n2c1	41	22	3	18	-8	43*	42*
Cc1scc(C(=O)N/N=C/c2ccc(OCC(C)C)cc2)c1C	30	17	-3	25	-17	44*	20
CCN(CC)Cc1c(C(=O)N/N=C/c2c(Cl)cccc2Cl)nnn1-c1nonc1N	-9	-9	21	6	24	5	.
COc1ccc(C2(O)CCN(CC(=O)Nc3nc(-c4ccccc4)cs3)CC2)cc1	47	35	-3	35	47	52*	43*
Cc1cc(C)c(NC(=O)CCCCCNC2CCCCC2)c(C)c1	-4	-7	0	10	-39	-3	.
CCNC(=O)NC(=O)C(C)OC(=O)CCCSc1nc2ccccc2s1 (stereo not given)	38	25	20	7	-7	26	.
O=C(Nc1ccc(N2CCCCC2)c(Cl)c1)c1ccc2c(c1)OCCO2	45	35	11	20	-5	45*	16
COc1ccc(OC)c(-n2c(SCC(N)=O)nnc2-c2c[nH]c3ccccc23)c1	9	6	-14	0	-7	98*	2
C=CCNC(=S)N/N=C/c1ccc(C(F)(F)F)cc1	44	22	1	6	-10	40*	20
CC1(O)CC2CC1C(C(=O)O)C2C(=O)O (stereo not given)	.	.	.	.	10	.	.
SMILES	tim23-1 inh	tim10-1 inh	NALP1 yeast inh	NLRP3 yeast inh	PfHsp90 yeast 2	TIM10 inh	tim10 confirm
COc1c(C)cc(C(=O)C2CCCN(S(=O)(=O)N(C)C)C2)cc1C (stereo not given)	16	-3	14	4	-2	6	.
Brc1ccc2[nH]c3c(N4CCc5ccccc5C4)ncnc3c2c1	42	37	-10	13	.	43*	14
CC(C)N1CCc2c(sc(NC(=O)c3nc4ccccc4s3)c2C(N)=O)C1	42	-11	-22	47	-2	44*	22
COc1ccc(-c2cc(-c3ccc(OC)cc3)nc(-c3ccc4c(c3)NC(=O)CO4)c2)cc1	18	20	2	8	-9	41*	-4
O=C(N/N=C/c1ccc([N+](=O)[O-])o1)C(O)c1ccccc1 (stereo not given)	6	-8	.	7	-6	3	.
CCN(CC)c1ccc(/C=N/NC(=S)NCc2ccccc2)cc1	5	34	13	12	-12	44*	-1
COc1cccc(C2C3=C(CC(C)(C)CC3=O)Nc3n[nH]c(C)c32)c1 (stereo not given)	10	12	4	14	13	-1	.
COc1ccc(S(=O)(=O)N/N=C(/C)c2ccco2)cc1	2	-1	-1	-9	-1	4	.
CCOc1cc(CNc2ccccc2)cc(Br)c1OCC(=O)NC(C)(C)C	19	17	8	14	3	5	.
CCOc1cc(OCC)cc(C(=O)NC(=S)Nc2cccc(C(F)(F)F)c2)c1	13	2	14	20	.	-27	.
CN1CCN(C(=S)Nc2cc(S(=O)(=O)N3CCOCC3)ccc2Cl)CC1	15	15	15	0	.	-6	.
Cc1ccccc1OCC(=O)OCC(=O)Nc1ncc(Cl)c(C)c1Cl	14	-5	.	14	16	6	.
CC12CCC(c3nnc(SCC(=O)Nc4cccc5ccccc45)nc31)C2(C)C (stereo not given)	38	36	-6	-1	-7	46*	24
COc1cc(NC(=O)CC(C)S(=O)(=O)c2ccc3c(c2)NC(=O)CO3)cc(OC)c1OC (stereo not given)	4	1	13	3	-1	-11	.
CCOC(=O)C1=C(CS(=O)(=O)c2ccccc2)NC(=O)NC1c1ccccc1OC (stereo not given)	8	17	3	9	15	-1	.
CCCCCN(C(=O)CCC(=O)OCC(=O)N(C)Cc1ccc(C)cc1)c1c(N)n(CCCC)c(=O)[nH]c1=O	2	-1	16	-3	-9	7	.
N=c1sccn1CC(=O)Nc1cc(S(=O)(=O)N2CCCCC2)ccc1Cl	2	16	8	-4	-10	-12	.
CC12CCC(C(=O)N(CSC(=S)N/N=C\c3ccccc3)C1=O)C2(C)C (stereo not given)	5	36	5	22	0	58*	50*
